Inconclusive results are not listed. A call without a number means that no potency is given here. Activity calls are given as the source filed them. The call rests on the fitted dose curve; in most records, active means well fitted cell-killing curve with a large enough effect in the repeat runs; inconclusive means weak or mixed curves, or effect the other way; inactive means flat fitted curve, though single readings scatter.
Assay: qHTS assay to identify small molecule antagonists of the estrogen receptor alpha (ER-alpha) signaling pathway using the BG1 cell line - cell viability counter screen (AID 743081);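 further: compound given together with 17beta-estradiol as the ER stimulus; nearly all actives have a fitted effect of over 45% in size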
Settings: BG1Luc4E2 viability, CellTiter-Fluor, 22 h; series mostly up to 70.3 µM
Potency means the concentration at half of the fitted maximal effect.

Compound | Potency
CCc1ccc(S(=O)(=O)O)cc1 | inactive
Cc1cc(-c2ccc(N=Nc3c(S(=O)(=O)O)cc4cc(S(=O)(=O)O)cc(N)c4c3O)c(C)c2)ccc1N=Nc1c(S(=O)(=O)O)cc2cc(S(=O)(=O)O)cc(N)c2c1O | 21.1 µM (active)
C#CCC(Cc1cnc2nc(N)nc(N)c2n1)c1ccc(C(=O)N[C@@H](CCC(=O)O)C(=O)O)cc1 (stereo partly drawn) | inactive
CO[C@H]1[C@@H](O)[C@H](N)[C@@H](O[C@H]2O[C@H]([C@H](C)N)CC[C@H]2N)[C@H](O)[C@@H]1N(C)C(=O)CN | inactive
CCCCC(O)c1ccccc1 (stereo not drawn) | inactive
CN[C@H]1CCc2cc(OC)c(OC)c(OC)c2-c2ccc(OC)c(=O)cc21 | inactive
COc1cc(/C=C/C(=O)N2CCN(CC(=O)N3CCCC3)CC2)cc(OC)c1OC | inactive
O=C(OCc1ccccc1)c1cccnc1 | inactive
O=c1[nH]cnc2[nH]cc(CN3CCCCC3)c12 | inactive
CC(=O)N[C@@H]1C(O[C@H]2O[C@H](C(=O)O)C(O)[C@H](O)[C@H]2O)[C@H](O)[C@@H](CO)O[C@H]1O[C@@H]1C(C(=O)O)O[C@@H](O[C@H]2[C@H](O)[C@@H](CO)OC(O)[C@@H]2NC(C)=O)[C@H](O)[C@H]1O (stereo partly drawn) | inactive
O=C[C@H](O)[C@@H](O)[C@H](O[C@H]1O[C@H](CO)[C@@H](O[C@H]2O[C@H](CO)[C@@H](O)[C@H](O)[C@H]2O)[C@H](O)[C@H]1O)[C@H](O)CO | inactive
OCC(O)COc1ccc(Cl)cc1 (stereo not drawn) | inactive
C=CCN1CCCC1CNC(=O)c1cc(S(N)(=O)=O)cc(OC)c1OC (stereo not drawn) | inactive

— PubChem BioAssay (Tox21)
